{"source": "paper PMC11062922", "about": "(Nature Chemical Biology, 2023)", "key": {"[1]": {"test_system": "AURKA", "conditions": "read-out: apparent Kd, n = 1"}, "[2]": {"test_system": "CHEK1", "conditions": "read-out: apparent Kd, n = 1"}}, "note": "Like-named read-outs stand apart in the source and are kept apart here.", "data": [{"substance": "Lestaurtinib", "values": [{"measurement": "potency estimated from few doses", "setting": "[1]; compound concentrations:100 nM and 1000 nM (sheet 'Lestaurtinib' of Supplementary Table 1),run:Lestaurtinib_02802_R1,Plate:MR029", "value": 0.0162, "unit": "µM"}, {"measurement": "potency estimated from few doses", "setting": "[1]; compound concentrations:100 nM and 1000 nM (sheet 'Lestaurtinib' of Supplementary Table 1),run:Lestaurtinib_02802_R2,Plate:MR029", "value": 0.0159, "unit": "µM"}, {"measurement": "potency estimated from few doses", "setting": "[1]; compound concentrations:100 nM and 1000 nM (sheet 'Lestaurtinib' of Supplementary Table 1),run:Lestaurtinib_02802_R3,Plate:MR029", "value": 0.0141, "unit": "µM"}, {"measurement": "potency estimated from few doses", "setting": "[1]; compound concentrations:100 nM and 1000 nM (sheet 'Lestaurtinib' of Supplementary Table 1),run:Lestaurtinib_02896_R1,Plate:MR030", "value": 0.0154, "unit": "µM"}, {"measurement": "potency estimated from few doses", "setting": "[1]; compound concentrations:100 nM and 1000 nM (sheet 'Lestaurtinib' of Supplementary Table 1),run:Lestaurtinib_02896_R2,Plate:MR030", "value": 0.0163, "unit": "µM"}, {"measurement": "potency estimated from few doses", "setting": "[1]; compound concentrations:100 nM and 1000 nM (sheet 'Lestaurtinib' of Supplementary Table 1),run:Lestaurtinib_02896_R3,Plate:MR030", "value": 0.0162, "unit": "µM"}, {"measurement": "potency estimated from few doses", "setting": "[1]; compound concentrations:100 nM and 1000 nM (sheet 'Lestaurtinib' of Supplementary Table 1),run:Lestaurtinib_03172_R1,Plate:MR031", "value": 0.017, "unit": "µM"}, {"measurement": "potency estimated from few doses", "setting": "[1]; compound concentrations:100 nM and 1000 nM (sheet 'Lestaurtinib' of Supplementary Table 1),run:Lestaurtinib_03252_R1,Plate:MR032", "value": 0.0163, "unit": "µM"}, {"measurement": "potency estimated from few doses", "setting": "[1]; compound concentrations:100 nM and 1000 nM (sheet 'Lestaurtinib' of Supplementary Table 1),run:Lestaurtinib_03260_R1,Plate:MR033", "value": 0.0275, "unit": "µM"}, {"measurement": "potency estimated from few doses", "setting": "[1]; compound concentrations:100 nM and 1000 nM (sheet 'Lestaurtinib' of Supplementary Table 1),run:Lestaurtinib_03260_R3,Plate:MR033", "value": 0.0222, "unit": "µM"}, {"measurement": "potency estimated from few doses", "setting": "[2]; compound concentrations:100 nM and 1000 nM (sheet 'Lestaurtinib' of Supplementary Table 1),run:Lestaurtinib_02339_R1,Plate:MR001", "value": 0.0996, "unit": "µM"}, {"measurement": "potency estimated from few doses", "setting": "[2]; compound concentrations:100 nM and 1000 nM (sheet 'Lestaurtinib' of Supplementary Table 1),run:Lestaurtinib_02339_R2,Plate:MR001", "value": 0.0728, "unit": "µM"}, {"measurement": "potency estimated from few doses", "setting": "[2]; compound concentrations:100 nM and 1000 nM (sheet 'Lestaurtinib' of Supplementary Table 1),run:Lestaurtinib_02339_R3,Plate:MR001", "value": 0.0713, "unit": "µM"}, {"measurement": "potency estimated from few doses", "setting": "[2]; compound concentrations:100 nM and 1000 nM (sheet 'Lestaurtinib' of Supplementary Table 1),run:Lestaurtinib_02364_R1,Plate:MR002", "value": 0.0671, "unit": "µM"}, {"measurement": "potency estimated from few doses", "setting": "[2]; compound concentrations:100 nM and 1000 nM (sheet 'Lestaurtinib' of Supplementary Table 1),run:Lestaurtinib_02364_R3,Plate:MR002", "value": 0.0864, "unit": "µM"}, {"measurement": "potency estimated from few doses", "setting": "[2]; compound concentrations:100 nM and 1000 nM (sheet 'Lestaurtinib' of Supplementary Table 1),run:Lestaurtinib_02367_R2,Plate:MR003", "value": 0.078, "unit": "µM"}, {"measurement": "potency estimated from few doses", "setting": "[2]; compound concentrations:100 nM and 1000 nM (sheet 'Lestaurtinib' of Supplementary Table 1),run:Lestaurtinib_02381_R1,Plate:MR004", "value": 0.0787, "unit": "µM"}, {"measurement": "potency estimated from few doses", "setting": "[2]; compound concentrations:100 nM and 1000 nM (sheet 'Lestaurtinib' of Supplementary Table 1),run:Lestaurtinib_02381_R3,Plate:MR004", "value": 0.0618, "unit": "µM"}, {"measurement": "potency estimated from few doses", "setting": "[2]; compound concentrations:100 nM and 1000 nM (sheet 'Lestaurtinib' of Supplementary Table 1),run:Lestaurtinib_02407_R1,Plate:MR005", "value": 0.0739, "unit": "µM"}, {"measurement": "potency estimated from few doses", "setting": "[2]; compound concentrations:100 nM and 1000 nM (sheet 'Lestaurtinib' of Supplementary Table 1),run:Lestaurtinib_02407_R2,Plate:MR005", "value": 0.071, "unit": "µM"}, {"measurement": "potency estimated from few doses", "setting": "[2]; compound concentrations:100 nM and 1000 nM (sheet 'Lestaurtinib' of Supplementary Table 1),run:Lestaurtinib_02422_R1,Plate:MR006", "value": 0.0708, "unit": "µM"}, {"measurement": "potency estimated from few doses", "setting": "[2]; compound concentrations:100 nM and 1000 nM (sheet 'Lestaurtinib' of Supplementary Table 1),run:Lestaurtinib_02422_R2,Plate:MR006", "value": 0.031, "unit": "µM"}, {"measurement": "potency estimated from few doses", "setting": "[2]; compound concentrations:100 nM and 1000 nM (sheet 'Lestaurtinib' of Supplementary Table 1),run:Lestaurtinib_02422_R3,Plate:MR006", "value": 0.0762, "unit": "µM"}, {"measurement": "potency estimated from few doses", "setting": "[2]; compound concentrations:100 nM and 1000 nM (sheet 'Lestaurtinib' of Supplementary Table 1),run:Lestaurtinib_02437_R2,Plate:MR007", "value": 0.0679, "unit": "µM"}, {"measurement": "potency estimated from few doses", "setting": "[2]; compound concentrations:100 nM and 1000 nM (sheet 'Lestaurtinib' of Supplementary Table 1),run:Lestaurtinib_02437_R3,Plate:MR007", "value": 0.0172, "unit": "µM"}, {"measurement": "potency estimated from few doses", "setting": "[2]; compound concentrations:100 nM and 1000 nM (sheet 'Lestaurtinib' of Supplementary Table 1),run:Lestaurtinib_02438_R2,Plate:MR008", "value": 0.0885, "unit": "µM"}, {"measurement": "potency estimated from few doses", "setting": "[2]; compound concentrations:100 nM and 1000 nM (sheet 'Lestaurtinib' of Supplementary Table 1),run:Lestaurtinib_02438_R3,Plate:MR008", "value": 0.0998, "unit": "µM"}, {"measurement": "potency estimated from few doses", "setting": "[2]; compound concentrations:100 nM and 1000 nM (sheet 'Lestaurtinib' of Supplementary Table 1),run:Lestaurtinib_02443_R2,Plate:MR009", "value": 0.0943, "unit": "µM"}, {"measurement": "potency estimated from few doses", "setting": "[2]; compound concentrations:100 nM and 1000 nM (sheet 'Lestaurtinib' of Supplementary Table 1),run:Lestaurtinib_02473_R1,Plate:MR010", "value": 0.0722, "unit": "µM"}, {"measurement": "potency estimated from few doses", "setting": "[2]; compound concentrations:100 nM and 1000 nM (sheet 'Lestaurtinib' of Supplementary Table 1),run:Lestaurtinib_02473_R2,Plate:MR010", "value": 0.0702, "unit": "µM"}, {"measurement": "potency estimated from few doses", "setting": "[2]; compound concentrations:100 nM and 1000 nM (sheet 'Lestaurtinib' of Supplementary Table 1),run:Lestaurtinib_02482_R1,Plate:MR011", "value": 0.078, "unit": "µM"}, {"measurement": "potency estimated from few doses", "setting": "[2]; compound concentrations:100 nM and 1000 nM (sheet 'Lestaurtinib' of Supplementary Table 1),run:Lestaurtinib_02482_R3,Plate:MR011", "value": 0.0926, "unit": "µM"}, {"measurement": "potency estimated from few doses", "setting": "[2]; compound concentrations:100 nM and 1000 nM (sheet 'Lestaurtinib' of Supplementary Table 1),run:Lestaurtinib_02487_R1,Plate:MR012", "value": 0.0696, "unit": "µM"}, {"measurement": "potency estimated from few doses", "setting": "[2]; compound concentrations:100 nM and 1000 nM (sheet 'Lestaurtinib' of Supplementary Table 1),run:Lestaurtinib_02487_R2,Plate:MR012", "value": 0.0869, "unit": "µM"}, {"measurement": "potency estimated from few doses", "setting": "[2]; compound concentrations:100 nM and 1000 nM (sheet 'Lestaurtinib' of Supplementary Table 1),run:Lestaurtinib_02487_R3,Plate:MR012", "value": 0.0877, "unit": "µM"}, {"measurement": "potency estimated from few doses", "setting": "[2]; compound concentrations:100 nM and 1000 nM (sheet 'Lestaurtinib' of Supplementary Table 1),run:Lestaurtinib_02496_R1,Plate:MR013", "value": 0.0926, "unit": "µM"}, {"measurement": "potency estimated from few doses", "setting": "[2]; compound concentrations:100 nM and 1000 nM (sheet 'Lestaurtinib' of Supplementary Table 1),run:Lestaurtinib_02496_R2,Plate:MR013", "value": 0.0796, "unit": "µM"}, {"measurement": "potency estimated from few doses", "setting": "[2]; compound concentrations:100 nM and 1000 nM (sheet 'Lestaurtinib' of Supplementary Table 1),run:Lestaurtinib_02566_R1,Plate:MR014", "value": 0.0882, "unit": "µM"}, {"measurement": "potency estimated from few doses", "setting": "[2]; compound concentrations:100 nM and 1000 nM (sheet 'Lestaurtinib' of Supplementary Table 1),run:Lestaurtinib_02566_R2,Plate:MR014", "value": 0.0756, "unit": "µM"}, {"measurement": "potency estimated from few doses", "setting": "[2]; compound concentrations:100 nM and 1000 nM (sheet 'Lestaurtinib' of Supplementary Table 1),run:Lestaurtinib_02566_R3,Plate:MR014", "value": 0.0668, "unit": "µM"}, {"measurement": "potency estimated from few doses", "setting": "[2]; compound concentrations:100 nM and 1000 nM (sheet 'Lestaurtinib' of Supplementary Table 1),run:Lestaurtinib_02572_R1,Plate:MR015", "value": 0.0897, "unit": "µM"}, {"measurement": "potency estimated from few doses", "setting": "[2]; compound concentrations:100 nM and 1000 nM (sheet 'Lestaurtinib' of Supplementary Table 1),run:Lestaurtinib_02584_R1,Plate:MR017", "value": 0.0769, "unit": "µM"}, {"measurement": "potency estimated from few doses", "setting": "[2]; compound concentrations:100 nM and 1000 nM (sheet 'Lestaurtinib' of Supplementary Table 1),run:Lestaurtinib_02584_R3,Plate:MR017", "value": 0.0875, "unit": "µM"}]}]}
